This is a sample that favours compounds with a hit; in the whole collection about 2.9% have one here.
ADAM10 inh – inhibitors of human ADAM10; recombinant ADAM10, EDANS/DABCYL FRET peptide cleavage, 3 h; AID 720582; 370,000 tested, 0.62% active; inhibition, % at 7 µM;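 active means inhibition above a per-campaign cutoff equal to the mean of compounds falling between control-based bounds plus 3 SD, cut at about 20% in these data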;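 further: 0% = DMSO wells while the 100% control is not disclosed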
PLC-gamma1 inh – inhibitors of human phospholipase C gamma1; purified PLC-gamma1, fluorogenic substrate, fluorescence; 370,000 tested, 0.84% active; P19174; inhibition, % at 12.2 µM; in the data active means inhibition above about 9.5%
proKLK7 act – activators of human kallikrein-7 zymogen | purified proKLK7, EDANS-DABCYL substrate fluorescence; 100% is mature enzyme control, 0% vehicle | activation, % at 7 µM | 370,000 tested, 0.9% active;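 active means activation above the mean of all tested compounds plus 3 SD, computed per campaign excluding outliers beyond control limits, cut at about 13% in these data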
PLCb3 inh – PLC-beta3 (human) inhibition, primary screen; Purified PLC-beta3, fluorogenic substrate, fluorescence; Q01970; 370,000 tested, 0.18% active; inhibition, % at 12.2 µM; in the data active means inhibition above about 11%;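 further: 0% = median of compound wells on plate and 100% = full blocker control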
ADAM17 inh – inhibits human ADAM17 | recombinant ADAM17, EDANS/DABCYL FRET peptide cleavage | 370,000 tested, 0.83% active | P78536 | inhibition, % at 6.95 µM;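 active means inhibition above the mean of compounds lying between control limits plus 3 SD, set per campaign, cut at about 8.5% in these data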;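 further: 0% = DMSO-only wells as the low control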
ADAM10 confirm – confirmation of inhibitors of human ADAM10. 2,100 tested, 1% active. shares compounds with ADAM10 inh. inhibition, % at 6.95 µM. ADAM10 QFRET peptide cleavage, EDANS fluorescence;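 active means inhibition above about 20% chosen separately for each screening run, limit read from the data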;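 further: 0% = DMSO wells and 100% = marimastat wells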
ADAM17 counter – inhibits human ADAM17 in ADAM10 exosite counter-screen | ADAM17 QFRET peptide cleavage, EDANS fluorescence | shares compounds with ADAM10 inh | 2,100 tested, 0.5% active | inhibition, % at 6.95 µM | AID 743214;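 active means mean triplicate inhibition above the solvent-only control wells' mean plus 3 SD, cut at about 12% in these data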;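 further: 0% = DMSO wells and 100% = marimastat wells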
ADAM10 ctr – ADAM10 inhibition, counter-screen for ADAM17 exosite hits. shares compounds with ADAM17 inh. recombinant ADAM10, EDANS/DABCYL FRET peptide cleavage, 3 h. inhibition, % at 6.95 µM. 2,900 tested, 47% active. AID 743256;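 active means mean inhibition over the triplicate runs exceeds the activity threshold set in the earlier primary screen, cut at about 20% in these data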;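 further: 0% = DMSO wells and 100% = marimastat wells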
ADAM17 confirm – confirmation of inhibitors of human ADAM17; AID 743257; inhibition, % at 6.95 µM; recombinant ADAM17, EDANS/DABCYL QFRET peptide cleavage; shares compounds with ADAM17 inh; 2,900 tested, 65% active;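 active means mean inhibition across replicates above the hit cutoff set in the primary screen, cut at about 8.5% in these data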;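 further: 0% = DMSO wells and 100% = marimastat wells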
Numbers without * were called inactive; . = no result given.

SMILES	ADAM10 inh	PLC-gamma1 inh	proKLK7 act	PLCb3 inh	ADAM17 inh	ADAM10 confirm	ADAM17 counter	ADAM10 ctr	ADAM17 confirm
CNCCOc1nc(N2CCOCC2)nc(C)c1[N+](=O)[O-]	1	5	0	1	2	.	.	.	.
COc1ccc(C(c2c[nH]c3ccccc23)c2c[nH]c3ccccc23)cc1O	31*	-1	-1	-8	11*	13	4	43*	20*
CCOC(=O)c1c(N)sc(C(O)(C(F)(F)F)C(F)(F)F)c1-c1ccc(Cl)cc1	37*	-2	0	-3	11*	8	2	47*	24*
OCCN1CCN(c2ncnc3c2ncn3[C@H]2CN(Cc3cccc(C(F)(F)F)c3)C[C@@H](CO)O2)CC1	-3	-1	0	1	0	.	.	.	.
C=C(C)COc1ccc(-c2nc(N)ncc2-c2ccc(OC)cc2)c(O)c1	27*	-12	0	-22	16*	6	4	13	17*
CC(C)(C)OC(=O)NCCCC[C@H](NC(=O)c1[nH]cnc1C(=O)Nc1ccccc1)C(=O)OC(C)(C)C	36*	4	0	4	11*	4	2	44*	22*
NC(=O)c1ccsc1NC(=O)CCS(=O)(=O)c1ccccc1	-1	0	0	-6	0	.	.	.	.
COc1ccc(N2C(=O)CC(NCC#N)C2=O)cc1 (stereo not drawn)	-3	1	0	-5	1	.	.	.	.
